Results filed as inconclusive are left out. The source made the active and inactive calls. Unless noted, calls follow the shape of the dose curve; as a rule, active = well fitted curve in the direction sought with a large enough effect; inconclusive = small, poorly fitted or top-dose-only effect, or another doubt; inactive = no such curve, though single readings can be large; an effect the other way counts as inactive or inconclusive.
Columns and labels:
C33A = test: Primary qHTS to identify gynecologic anti-cancer compounds using libraries of approved drugs and bioactive compounds (AID 1345084); details: Gynecologic cancer cell panel viability, ATPlite luminescence, 48 h; series mostly up to 57.5 µM; also: % is scaled to controls: 0 for no effect and ±100 for the full control effect; nearly all actives have a fitted effect of over 55% in size
Method in brief: (§1)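 Luminescence from the ATPlite ATP-monitoring reagent indicates viable cell number; lower signal means cytotoxicity. Cells received compound 16 h after seeding and were exposed for 48 h across five concentrations.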

CAOV3 = test: as above; details: Gynecologic cancer cell panel viability, ATPlite luminescence, 48 h; series mostly up to 57.5 µM
Method in brief: as §1

CASKI = test: as above; details: Gynecologic cancer cell panel viability, ATPlite luminescence, 48 h; series mostly up to 57.5 µM
Method in brief: as §1

Es-2 = test: as above; details: Gynecologic cancer cell panel viability, ATPlite luminescence, 48 h; series mostly up to 57.5 µM
Method in brief: as §1

HeLa = test: as above; details: Gynecologic cancer cell panel viability, ATPlite luminescence, 48 h; series mostly up to 57.5 µM
Method in brief: as §1

Hek293T = test: as above; details: Gynecologic cancer cell panel viability, ATPlite luminescence, 48 h, control line for the selectivity index; series mostly up to 57.5 µM
Method in brief: as §1

JEG-3 = test: as above; details: Gynecologic cancer cell panel viability, ATPlite luminescence, 48 h; series mostly up to 57.5 µM
Method in brief: as §1

OV90 = test: as above; details: Gynecologic cancer cell panel viability, ATPlite luminescence, 48 h; series mostly up to 57.5 µM
Method in brief: as §1

PA-1 = test: as above; details: Gynecologic cancer cell panel viability, ATPlite luminescence, 48 h; series mostly up to 57.5 µM
Method in brief: as §1

Tov-21-G = test: as above; details: Gynecologic cancer cell panel viability, ATPlite luminescence, 48 h; series mostly up to 57.5 µM
Method in brief: as §1

Tov112D = test: as above; details: Gynecologic cancer cell panel viability, ATPlite luminescence, 48 h; series mostly up to 57.5 µM
Method in brief: as §1

[1] = Drug repurposing screens with cells derived from glioblastoma tumor samples (AID 1345199); details: GBM patient neurospheres viability, ATP luminescence, 48 h; also: % is scaled to controls: 0 for no effect and ±100 for the full control effect; nearly all actives have a fitted effect of over 40% in size
Method in brief: (§2)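 Four patient lines of CD133+ GBM neurospheres were screened at several concentrations; hits were retested in those lines plus three slower-growing GBM lines, using 48-hour treatment and ATP-based viability.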

astro = test: as above; details: viability, ATP luminescence, 48 h; series mostly up to 45.9 µM
Method in brief: as §2

SKOV3 = test: Primary qHTS to identify gynecologic anti-cancer compounds using libraries of approved drugs and bioactive compounds (AID 1345084); details: Gynecologic cancer cell panel viability, ATPlite luminescence, 48 h; series mostly up to 57.5 µM; also: % is scaled to controls: 0 for no effect and ±100 for the full control effect; nearly all actives have a fitted effect of over 55% in size
Method in brief: as §1

[2] = target: Nuclear receptor subfamily 1 group I member 2 (Rattus norvegicus) (UniProt Q9R1A7); test: qHTS assay for small molecule activators of the rat pregnane X receptor (rPXR) signaling pathway (AID 651751; call rule not given here; also: 0% is about no effect); details: rPXR reporter cells, luciferase (One-Glo), 24 h
[3] = qHTS assay for small molecule activators of the human pregnane X receptor (PXR) signaling pathway (AID 720659; call rule not given here; also: 0% is about no effect)
[4] = at 20 µM (top of the series), tumour line C
[5] = at 21.2 µM (top of the series), tumour line B
[6] = at 21.2 µM (top of the series), tumour line D
[7] = at 21.3 µM (top of the series), tumour line A
[8] = at 45.9 µM (top of the series), tumour line B
[9] = at 45.9 µM (top of the series), tumour line D
[10] = at 46 µM (top of the series), tumour line A
[11] = at 46.1 µM (top of the series), tumour line C

Nuclear receptor subfamily 1 group I member 2 (Rattus norvegicus), sequence (Q9R1A7 whole entry, looked up): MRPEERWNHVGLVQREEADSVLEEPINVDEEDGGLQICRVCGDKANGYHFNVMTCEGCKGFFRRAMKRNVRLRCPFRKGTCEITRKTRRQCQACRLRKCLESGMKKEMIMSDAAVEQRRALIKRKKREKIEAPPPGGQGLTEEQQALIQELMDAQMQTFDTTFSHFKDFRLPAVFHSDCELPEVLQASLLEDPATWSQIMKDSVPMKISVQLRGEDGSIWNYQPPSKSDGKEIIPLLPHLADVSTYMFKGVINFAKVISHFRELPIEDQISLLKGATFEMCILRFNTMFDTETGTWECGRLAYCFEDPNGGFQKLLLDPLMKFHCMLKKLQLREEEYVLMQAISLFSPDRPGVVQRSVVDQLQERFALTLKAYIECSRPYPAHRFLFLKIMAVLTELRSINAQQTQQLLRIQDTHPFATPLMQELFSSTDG

CC(=O)[C@@]1(O)CC[C@H]2[C@@H]3C[C@H](C)C4=CC(=O)C=C[C@]4(C)[C@@]3(F)[C@@H](O)C[C@@]21C
inactive: outcome (C33A) | outcome (CAOV3) | outcome (CASKI) | outcome (Es-2) | outcome (HeLa) | outcome (Hek293T) | outcome (JEG-3) | Potency (OV90) | outcome (PA-1) | outcome (Tov-21-G) | outcome (Tov112D) | activity, negative = cell killing [1, 4] -10.6% | activity, negative = cell killing [1, 5] 4.4% | activity, negative = cell killing [1, 6] -1.22% | activity, negative = cell killing [1, 7] 13.1% | outcome (astro)

CC(=O)OCC(=O)[C@@]1(O)CC[C@H]2[C@@H]3CCC4=CC(=O)C=C[C@]4(C)[C@@]3(F)[C@@H](O)C[C@@]21C
inactive: outcome (C33A) | outcome (CASKI) | outcome (Es-2) | outcome (HeLa) | outcome (Hek293T) | outcome (JEG-3) | Potency (OV90) | outcome (PA-1) | outcome (Tov-21-G) | outcome (Tov112D) | activity, negative = cell killing [1, 4] 11.3% | activity, negative = cell killing [1, 5] 1.05% | activity, negative = cell killing [1, 6] -1.44% | activity, negative = cell killing [1, 7] -7.16% | outcome (astro)

C1CCN2C[C@@H]3C[C@@H](CN4CCCC[C@@H]34)[C@H]2C1
inactive: outcome (C33A) | outcome (CAOV3) | outcome (CASKI) | outcome (Es-2) | outcome (HeLa) | outcome (Hek293T) | outcome (JEG-3) | outcome (PA-1) | outcome (SKOV3) | outcome (Tov-21-G) | outcome (Tov112D) | activity, negative = cell killing [1, 4] 4.02% | activity, negative = cell killing [1, 5] -1.82% | activity, negative = cell killing [1, 6] -18% | activity, negative = cell killing [1, 7] -22% | outcome (astro)

CCS(=O)(=O)CCn1c([N+](=O)[O-])cnc1C
inactive: outcome (C33A) | outcome (CAOV3) | outcome (Es-2) | outcome (HeLa) | outcome (Hek293T) | outcome (JEG-3) | Potency (OV90) | outcome (PA-1) | outcome (SKOV3) | outcome (Tov-21-G) | outcome (Tov112D) | activity, negative = cell killing [1, 4] -12.4% | activity, negative = cell killing [1, 5] -11.3% | activity, negative = cell killing [1, 6] 3.43% | activity, negative = cell killing [1, 7] -20.5% | outcome (astro)

COCC(=O)Nc1c(I)c(C(=O)NCC(O)CO)c(I)c(C(=O)N(C)CC(O)CO)c1I (centres undefined)
inactive: outcome (C33A) | outcome (CAOV3) | outcome (CASKI) | outcome (HeLa) | outcome (Hek293T) | outcome (JEG-3) | Potency (OV90) | outcome (PA-1) | outcome (SKOV3) | outcome (Tov-21-G) | outcome (Tov112D) | activity, negative = cell killing [1, 4] 5.9% | activity, negative = cell killing [1, 5] -2.18% | activity, negative = cell killing [1, 6] -2.4% | activity, negative = cell killing [1, 7] -10.5% | outcome (astro)

COc1cc(C(=O)NCCCCCC(=O)O)cc(OC)c1OC
inactive: outcome (C33A) | outcome (CAOV3) | outcome (CASKI) | outcome (Es-2) | outcome (HeLa) | outcome (Hek293T) | outcome (JEG-3) | Potency (OV90) | outcome (Tov-21-G) | outcome (Tov112D) | activity, negative = cell killing [1, 8] -7.31% | activity, negative = cell killing [1, 9] -8.75% | activity, negative = cell killing [1, 10] -18.3% | activity, negative = cell killing [1, 11] -40.8%

CC(=O)Oc1cccc(O)c1
inactive: outcome (C33A) | outcome (CAOV3) | outcome (CASKI) | outcome (Es-2) | outcome (HeLa) | outcome (Hek293T) | outcome (JEG-3) | outcome (PA-1) | outcome (SKOV3) | outcome (Tov-21-G) | outcome (Tov112D) | activity, negative = cell killing [1, 8] -1.54% | activity, negative = cell killing [1, 9] -17.1% | activity, negative = cell killing [1, 10] -23.9% | activity, negative = cell killing [1, 11] -11% | outcome (astro)

O=c1[nH]c(=O)n([C@H]2C[C@H](O)[C@@H](CO)O2)cc1I
inactive: outcome (C33A) | outcome (CASKI) | outcome (Es-2) | outcome (HeLa) | outcome (Hek293T) | outcome (JEG-3) | Potency (OV90) | outcome (PA-1) | outcome (SKOV3) | outcome (Tov-21-G) | outcome (Tov112D) | activity, negative = cell killing [1, 4] -27.4% | activity, negative = cell killing [1, 5] -17% | activity, negative = cell killing [1, 7] -18.1% | outcome (astro)

CC(C)=CCC[C@@](C)(O)[C@H]1CC=C(C)CC1
inactive: outcome (C33A) | outcome (CAOV3) | outcome (CASKI) | outcome (Es-2) | outcome (Hek293T) | outcome (JEG-3) | Potency (OV90) | outcome (PA-1) | outcome (SKOV3) | outcome (Tov-21-G) | outcome (Tov112D) | activity, negative = cell killing [1, 8] -3.12% | activity, negative = cell killing [1, 9] 18.2% | activity, negative = cell killing [1, 11] -10.5% | outcome (astro)

NS(=O)(=O)c1cc(-c2nn[nH]n2)c(NCc2cccs2)cc1Cl
inactive: outcome (C33A) | outcome (CAOV3) | outcome (CASKI) | outcome (Es-2) | outcome (HeLa) | outcome (Hek293T) | outcome (JEG-3) | outcome (PA-1) | outcome (Tov-21-G) | outcome (Tov112D) | activity, negative = cell killing [1, 8] 0.416% | activity, negative = cell killing [1, 9] -1.64% | activity, negative = cell killing [1, 11] -29.2% | outcome (astro)

CCCCCCCCCCCCCCCCCCO
inactive: outcome (C33A) | outcome (CAOV3) | outcome (CASKI) | outcome (Es-2) | outcome (HeLa) | outcome (Hek293T) | outcome (JEG-3) | Potency (OV90) | outcome (SKOV3) | outcome (Tov-21-G) | outcome (Tov112D) | activity, negative = cell killing [1, 8] -13.2% | activity, negative = cell killing [1, 9] -6.74% | activity, negative = cell killing [1, 11] -1.06% | outcome (astro) | max response [2] 0.797% | outcome [3]

CN1CC(=O)NC1=N
inactive: outcome (C33A) | outcome (CAOV3) | outcome (CASKI) | outcome (Es-2) | outcome (HeLa) | outcome (Hek293T) | outcome (JEG-3) | Potency (OV90) | outcome (SKOV3) | outcome (Tov-21-G) | outcome (Tov112D) | activity, negative = cell killing [1, 8] -7.86% | activity, negative = cell killing [1, 9] -12.2% | activity, negative = cell killing [1, 10] -16.7% | activity, negative = cell killing [1, 11] -13.9% | outcome (astro)

NC(=O)N[C@@H](CCC(=O)O)C(=O)O
inactive: outcome (C33A) | outcome (CAOV3) | outcome (CASKI) | outcome (Es-2) | outcome (Hek293T) | outcome (JEG-3) | Potency (OV90) | outcome (SKOV3) | activity, negative = cell killing [1, 8] -6.35% | activity, negative = cell killing [1, 9] -8.74% | activity, negative = cell killing [1, 10] -22.8% | activity, negative = cell killing [1, 11] -19.7% | outcome (astro)

Reference: PubChem BioAssay (NCATS)
